# Experimental data reported in PubChem BioAssay.
# The source made the active and inactive calls.
# Assays:
# [1] = tested on: Plasmodium falciparum Sir2 (PF13_0152, Sir2A); experiment: pfSir2 binders on small-molecule microarrays, primary screen, biochemical, small-molecule microarray, 635 nm fluorescence (AID 1098); conditions: small-molecule microarray binding, fluorescence 635 nm; higher = more signal;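 also: score merges spot fluorescence intensity with its signal-to-noise ratio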
# [2] = small-molecule microarray binders of probe aDKK1, primary screen, biochemical, biotinylated probe, 635/667 nm fluorescence (AID 1099); conditions: higher = more signal;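 also: score merges 667nm spot fluorescence with signal to noise across triplicate slides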
# [3] = small-molecule microarray binders of probe aCHRDL2, primary screen, biochemical, biotinylated probe, 635/667 nm fluorescence (AID 1100); conditions: higher = more signal
# [4] = splicing luciferase reporter signal modulators, primary screen, spliceosome inhibition project, cell-based, HEK293, splice +/- reporter (AID 1101); conditions: luminescence, 24 h, higher = more signal, called active from +8 up or from −8 down;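 also: HEK293 cells carrying a splicing-competent luciferase reporter gene; test concentration not given here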
# [5] = target: Fibroblast growth factor 10 (Homo sapiens) (UniProt O15520); experiment: FGF10 binders on small-molecule microarrays, primary screen, biochemical, small-molecule microarray, 635 nm fluorescence (AID 1102); conditions: FGF10 binding, fluorescence 635 nm, higher = more signal
# Fibroblast growth factor 10 (Homo sapiens), sequence (O15520 whole entry, looked up): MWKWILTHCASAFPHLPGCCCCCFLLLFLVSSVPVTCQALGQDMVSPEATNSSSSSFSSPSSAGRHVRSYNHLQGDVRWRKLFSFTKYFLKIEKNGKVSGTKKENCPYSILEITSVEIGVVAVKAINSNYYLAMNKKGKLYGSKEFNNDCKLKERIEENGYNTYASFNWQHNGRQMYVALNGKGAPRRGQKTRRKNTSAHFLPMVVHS
# [6] = tested on: glycogen synthase kinase-3 (GSK3A per assay name; protocol says GSK3B); experiment: GSK3 binders on small-molecule microarrays, primary screen, biochemical, small-molecule microarray, 635 nm fluorescence, GSK3A (AID 1103); conditions: small-molecule microarray binding, fluorescence 635 nm; higher = more signal; also: the record names both GSK3A and GSK3B
# [7] = target: Epidermal growth factor receptor (Homo sapiens) (UniProt P00533); experiment: EGFR binders on small-molecule microarrays, primary screen, biochemical, small-molecule microarray, 635 nm fluorescence (AID 1104); conditions: EGFR binding, higher = more signal;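 also: score merges 667 nm emission intensity with spot signal to noise over triplicate slides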
# Epidermal growth factor receptor (Homo sapiens), sequence (P00533 whole entry, looked up): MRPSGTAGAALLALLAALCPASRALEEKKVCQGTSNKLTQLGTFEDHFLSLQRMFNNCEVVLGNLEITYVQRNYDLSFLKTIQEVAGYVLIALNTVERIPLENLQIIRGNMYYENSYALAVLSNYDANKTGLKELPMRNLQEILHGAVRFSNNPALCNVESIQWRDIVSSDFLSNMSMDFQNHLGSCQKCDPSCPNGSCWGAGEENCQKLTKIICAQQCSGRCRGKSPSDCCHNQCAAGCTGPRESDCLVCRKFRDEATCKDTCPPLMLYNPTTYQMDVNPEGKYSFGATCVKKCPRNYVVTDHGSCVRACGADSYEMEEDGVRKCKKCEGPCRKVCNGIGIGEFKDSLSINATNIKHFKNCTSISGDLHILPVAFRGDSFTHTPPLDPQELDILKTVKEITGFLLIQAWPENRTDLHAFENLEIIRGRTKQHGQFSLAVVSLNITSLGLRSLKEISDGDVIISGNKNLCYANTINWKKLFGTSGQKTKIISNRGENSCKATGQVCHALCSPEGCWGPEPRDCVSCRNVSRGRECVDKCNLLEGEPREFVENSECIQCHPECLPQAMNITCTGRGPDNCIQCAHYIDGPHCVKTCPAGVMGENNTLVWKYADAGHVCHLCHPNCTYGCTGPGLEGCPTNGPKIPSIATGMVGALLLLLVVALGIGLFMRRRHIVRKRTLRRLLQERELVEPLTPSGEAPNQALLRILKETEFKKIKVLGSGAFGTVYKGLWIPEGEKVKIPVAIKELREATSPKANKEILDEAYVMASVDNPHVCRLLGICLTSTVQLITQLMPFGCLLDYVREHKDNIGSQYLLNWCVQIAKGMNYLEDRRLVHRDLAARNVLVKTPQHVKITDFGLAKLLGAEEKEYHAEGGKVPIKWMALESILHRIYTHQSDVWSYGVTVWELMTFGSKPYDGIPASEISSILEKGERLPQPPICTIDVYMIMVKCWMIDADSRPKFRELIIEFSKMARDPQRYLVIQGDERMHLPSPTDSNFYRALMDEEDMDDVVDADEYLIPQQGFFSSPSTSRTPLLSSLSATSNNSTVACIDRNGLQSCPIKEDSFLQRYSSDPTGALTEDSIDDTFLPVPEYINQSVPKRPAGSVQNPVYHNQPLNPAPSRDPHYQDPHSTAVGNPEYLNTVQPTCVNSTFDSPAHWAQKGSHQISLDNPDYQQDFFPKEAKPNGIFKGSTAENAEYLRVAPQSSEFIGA
# [8] = target: Follistatin-related protein 3 (Homo sapiens) (UniProt O95633); experiment: FSTL3 binders on small-molecule microarrays, primary screen, biochemical, small-molecule microarray, 635 nm fluorescence (AID 1105); conditions: FSTL3 binding, higher = more signal;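 also: score merges emission near 667 nm and signal to noise per printed spot across three slides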
# Follistatin-related protein 3 (Homo sapiens), sequence (O95633 whole entry, looked up): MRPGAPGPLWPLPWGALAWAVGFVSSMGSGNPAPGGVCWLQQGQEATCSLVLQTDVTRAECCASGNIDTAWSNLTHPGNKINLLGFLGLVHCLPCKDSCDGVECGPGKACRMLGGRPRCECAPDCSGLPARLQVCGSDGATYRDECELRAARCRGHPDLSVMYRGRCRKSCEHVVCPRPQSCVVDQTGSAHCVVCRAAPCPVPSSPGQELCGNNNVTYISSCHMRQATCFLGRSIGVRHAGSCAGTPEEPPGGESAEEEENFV
# [9] = target: Dickkopf-related protein 1 (Homo sapiens) (UniProt O94907); experiment: DKK1 binders on small-molecule microarrays, primary screen, biochemical, small-molecule microarray, 635 nm fluorescence scan (AID 1106); conditions: DKK1 binding, higher = more signal;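 also: score merges emission near 667 nm with signal to noise over three replicate slides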
# Dickkopf-related protein 1 (Homo sapiens), sequence (O94907 whole entry, looked up): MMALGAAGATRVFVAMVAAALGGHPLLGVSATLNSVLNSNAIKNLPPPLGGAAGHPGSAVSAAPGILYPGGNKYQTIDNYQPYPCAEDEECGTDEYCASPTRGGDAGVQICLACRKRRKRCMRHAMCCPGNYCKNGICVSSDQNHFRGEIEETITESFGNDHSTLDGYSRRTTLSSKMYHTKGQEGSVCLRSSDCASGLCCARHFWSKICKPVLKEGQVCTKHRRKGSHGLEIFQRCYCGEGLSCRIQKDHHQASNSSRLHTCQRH
# [10] = tested on: Inhibin beta A chain (activin A); experiment: INHBA (activin A) binders on microarrays, primary screen, biochemical, small-molecule microarray, 635 nm fluorescence scan (AID 1107); conditions: small-molecule microarray binding, higher = more signal;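 also: mouse activin A protein probed at 4.33 µg/mL on printed slides; score merges bound-protein fluorescence near 667 nm with spot signal-to-noise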
# [11] = tested on: Human papillomavirus type 1a protein E7 (residues 44-93); experiment: HPV1a E7 fragment binders on microarrays, primary screen, biochemical, small-molecule microarray, residues 44-93, 635 nm fluorescence (AID 1108); conditions: small-molecule microarray binding, fluorescence 635 nm; higher = more signal;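 also: E7 fragment applied at 1 µg/mL in TBST for 1 h at 4 C; score combines spot fluorescence with its signal to noise ratio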
# [12] = modulators of HCV replicon luciferase signal, primary screen, HCV replication inhibitor project, Huh7 cells, luciferase reporter (AID 1109); conditions: 48 h, higher = more signal;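 also: huh7 hepatoma cells harbouring a luciferase neomycin HCV replicon reporter; luciferase luminescence as measure of HCV replicon replication; test concentration not given here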
# [13] = target: Left-right determination factor 2 (Homo sapiens) (UniProt O00292); experiment: LEFTY2 binders on small-molecule microarrays, primary screen, biochemical, small-molecule microarray, 635 nm fluorescence scan (AID 1110); conditions: LEFTY2 binding, higher = more signal
# Left-right determination factor 2 (Homo sapiens), sequence (O00292 whole entry, looked up): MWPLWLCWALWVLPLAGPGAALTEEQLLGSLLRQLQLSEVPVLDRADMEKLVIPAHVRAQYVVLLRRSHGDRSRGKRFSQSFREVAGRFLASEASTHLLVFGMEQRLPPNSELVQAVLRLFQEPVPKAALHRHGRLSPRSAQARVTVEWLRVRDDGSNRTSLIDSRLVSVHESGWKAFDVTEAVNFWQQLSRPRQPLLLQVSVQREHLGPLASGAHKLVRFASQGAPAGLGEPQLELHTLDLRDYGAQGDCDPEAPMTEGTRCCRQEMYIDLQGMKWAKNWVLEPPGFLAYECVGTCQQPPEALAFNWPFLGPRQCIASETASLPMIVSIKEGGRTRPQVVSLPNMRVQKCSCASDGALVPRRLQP
# [14] = target: Calmodulin-1 (Homo sapiens) (UniProt P0DP23); experiment: CALM1 binders on microarrays, EGTA buffer, profiling panel, biochemical, small-molecule microarray, Cy5-labelled CALM1 (AID 1111); conditions: Cy5-CALM1 binding fluorescence, higher = more signal;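 also: labelled calmodulin applied in Tris saline Tween buffer holding calcium plus EGTA and DTT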
# [15] = target: Calmodulin-1 (Homo sapiens) (UniProt P0DP23); experiment: calcium-bound CALM1 binders on microarrays, profiling panel, artefact control for SMM control-protein annotation, biochemical, small-molecule microarray, Cy5-labelled CALM1, plus calcium (AID 1112); conditions: Cy5-CALM1 binding fluorescence, higher = more signal;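 also: score merges spot fluorescence with signal to noise from triplicate slides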
# [16] = small-molecule microarray binders of probe aWnt5a, primary screen, biochemical, biotinylated probe, 635/667 nm fluorescence (AID 1113); conditions: higher = more signal;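 also: score merges 667 nm fluorescence intensity with signal-to-noise per printed feature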
# [17] = small-molecule microarray binders of probe aShh, primary screen, biochemical, biotinylated probe, 635/667 nm fluorescence (AID 1114); conditions: higher = more signal;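 also: probe is biotin-labelled aShh protein from a stem cell growth factor screen; measures binding of labelled protein to compounds printed on the slide; score merges feature fluorescence at 667 nm with signal-to-noise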
# [18] = small-molecule microarray binders of probe aNog, primary screen, biochemical, biotinylated probe, 635/667 nm fluorescence (AID 1115); conditions: higher = more signal;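 also: probe is biotinylated aNog protein used at 0.15 µg/mL for 1 h at 4 C; z-score combines 667 nm fluorescence of each spot with its signal to noise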
# [19] = target: Torsin-1A-interacting protein 1 (Homo sapiens) (UniProt Q5JTV8); experiment: LAP1 binders from COS7 cell lysate, primary screen, small-molecule microarray, 635/667 nm fluorescence (AID 1116); conditions: COS7-hLAP1 lysate binding, 635 nm fluorescence, higher = more signal
# Torsin-1A-interacting protein 1 (Homo sapiens), sequence (Q5JTV8 whole entry, looked up): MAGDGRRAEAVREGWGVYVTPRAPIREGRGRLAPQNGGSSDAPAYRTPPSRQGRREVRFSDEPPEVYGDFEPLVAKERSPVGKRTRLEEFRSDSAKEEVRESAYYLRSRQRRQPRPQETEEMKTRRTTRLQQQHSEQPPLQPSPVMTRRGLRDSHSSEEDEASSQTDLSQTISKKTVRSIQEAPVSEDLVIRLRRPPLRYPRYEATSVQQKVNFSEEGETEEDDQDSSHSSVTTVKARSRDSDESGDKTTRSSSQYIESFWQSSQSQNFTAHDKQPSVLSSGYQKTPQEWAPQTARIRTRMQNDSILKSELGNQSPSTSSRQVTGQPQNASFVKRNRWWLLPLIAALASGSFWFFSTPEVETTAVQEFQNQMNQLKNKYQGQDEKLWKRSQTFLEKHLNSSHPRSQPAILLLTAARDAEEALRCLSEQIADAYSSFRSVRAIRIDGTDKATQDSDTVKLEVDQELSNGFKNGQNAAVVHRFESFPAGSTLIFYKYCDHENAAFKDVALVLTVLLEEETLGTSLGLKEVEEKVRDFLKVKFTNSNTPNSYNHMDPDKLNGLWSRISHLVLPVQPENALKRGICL
# [20] = target: Alpha-bungarotoxin (Bungarus multicinctus) (UniProt P60615); experiment: alpha-bungarotoxin binders on microarray, profiling panel, artefact control for SMM control protein annotation, biochemical, small-molecule microarray, Alexa647 label, 635/667 nm fluorescence (AID 1117); conditions: alpha-BTX-A647 binding fluorescence, higher = more signal
# Alpha-bungarotoxin (Bungarus multicinctus), sequence (P60615 whole entry, looked up): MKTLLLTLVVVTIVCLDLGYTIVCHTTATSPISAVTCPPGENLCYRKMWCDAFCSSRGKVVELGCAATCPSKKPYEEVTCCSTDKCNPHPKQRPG
Compound,composite z-score [1],composite z-score [2],composite z-score [3],z-score [4],composite z-score [5],composite z-score [6],composite z-score [7],composite z-score [8],composite z-score [9],composite z-score [10],composite z-score [11],z-score [12],composite z-score [13],composite z-score [14],composite z-score [15],composite z-score [16],composite z-score [17],composite z-score [18],composite z-score [19],composite z-score [20]
Cc1ccc(S[C@]2(C(=O)O)CC(=O)N(Cc3ccccc3)[C@@H]2c2ccc(CO)cc2I)cc1,1.17,-0.0401,0.894,-0.982 (inactive),-0.406,-0.0099,-0.814,-0.417,-0.776,0.84,0.34,-1.45,-0.891,-0.0405,-0.0584,-0.118,-0.206,-0.409,-0.192,0.823
CC(CCN1CCc2nc(-c3ccccc3)c(-c3ccccc3)cc2C1)=NOC(C)CN1CCCCc2nc(C)c(C)cc21 (stereo not given),0.646,-0.0421,0.318,-0.0114 (inactive),0.593,0.746,0.964,0.609,0.77,1.15,1.27,-2.03,0.573,0.578,-0.0705,-0.0819,-0.202,-0.077,0.787,0.799
COC(=O)[C@@H]1CCCN1C(=O)[C@@H](C)CO,0.42,-0.0908,-0.445,-0.74 (inactive),0.601,1.24,0.524,0.592,0.547,-0.198,0.946,0.868,0.344,0.49,0.0051,-0.0566,-0.2,0.141,0.451,1.13
O=C1[C@H]2[C@H]3[C@H](O)[C@H](O)CC(=NOC[C@@H](O)COCc4ccco4)[C@H]3CC[C@H]2C(=O)N1Cc1ccc2c(c1)OCO2,0.285,0.534,-1.5,0.204 (inactive),0.11,1.28,0.986,0.83,1.39,0.0751,-0.532,-0.385,1.37,-1.37,-2.03,-0.119,-0.349,-0.278,0.13,-0.147
C=CC[C@]1(C(=O)NCc2ccccc2)N=C(c2ccc(OCCCO)cc2)O[C@H]1c1ccccc1,0.689,0.213,1.06,0.332 (inactive),0.462,0.165,-0.29,0.291,-0.328,0.173,1.46,-2.41,-0.778,0.392,-0.483,-0.0944,0.696,0.257,1.62,2.46
C#CCCCON=C1C[C@@H](O)[C@@H](O)[C@@H]2[C@@H]3C(=O)N(c4cccc(Oc5ccccc5)c4)C(=O)[C@@H]3CC[C@@H]12,0.632,-0.178,0.0505,-0.417 (inactive),0.985,0.548,0.213,0.802,-0.0498,-0.211,1.3,-0.497,0.159,0.298,-0.285,-0.0808,-0.0709,-0.183,0.0847,0.724
C=C(/C(=C/C[C@@H](OC(=O)c1ccncc1)c1ccc(OCCO)cc1)c1cnc2ccccc2c1)C(C)C,1.2,-0.144,-0.216,-2.87 (inactive),1.54,1.28,0.419,1.24,0.824,1.56,0.901,-3.18,0.466,0.193,-0.583,-0.272,-0.0234,-0.302,2.75,1.26
C[C@@H]1C=CCC(=O)OC[C@H](C)C(=O)OC[C@H]2O[C@H]1C=C[C@H]2O,0.128,-0.439,-0.833,1.17 (inactive),0.678,0.387,0.339,0.808,0.545,-0.181,0.0717,-2.33,0.71,-0.239,-1.16,-0.228,-0.0793,-0.278,-0.0644,-0.108
CN(C)C(=O)[C@@]1(Cc2ccccc2)N=C(c2ccc(OCCCO)cc2)O[C@H]1c1ccccc1CN=[N+]=[N-],1.2,1.44,1.35,0.32 (inactive),1.47,0.777,-0.194,0.732,0.0591,0.784,1.1,-2.14,-0.068,2.47,1.26,0.313,0.64,-0.18,2.95,2.62
O=C1[C@H]2[C@H]3[C@H](O)[C@H](O)CC(=NO[C@@H]4O[C@H](CO)[C@@H](O)[C@H](O)[C@H]4O)[C@@H]3CC[C@H]2C(=O)N1Cc1ccc2c(c1)OCO2,0.456,-0.174,-0.576,0.0977 (inactive),0.422,0.708,0.4,0.521,0.921,-0.292,1.13,0.363,0.387,0.0102,-0.566,-0.0519,-0.403,-0.244,0.715,0.378
O=C1c2ccccc2[C@@]2(Cc3ccccc3N(C3CC3)C2=O)[C@H](c2ccc(CO)cc2)N1Cc1ccccc1C(F)(F)F,-0.0922,0.261,0.281,-0.628 (inactive),-0.837,-0.433,-0.942,-0.672,-1.2,0.394,0.223,-2.39,-1.18,-0.48,-0.382,-0.154,0.0545,-0.23,0.188,-1.37
CO[C@@H]1COC(=O)CC=C[C@@H](C)COC(=O)[C@H](COCc2ccccc2)NC(=O)CC=C[C@H]1C,1.49,-0.526,-1.31,-0.912 (inactive),0.285,0.19,0.912,1.23,1.64,1.63,-0.956,-0.151,1.02,-0.838,-1.28,-0.0721,0.0278,-0.298,0.325,-0.397
